In PubChem BioAssay (EPA / NIEHS):
Records with an inconclusive call do not appear. Active and inactive are the calls of the source. How the source made its calls, unless noted: active means hit-call score of the fitted dose curve at least 0.9, where 1 is the maximum; inactive means score below 0.9.

Tested on: not listed separately
Experiment: ATG_VDRE_CIS: Attagene CIS-FACTORIAL HepG2 Assay for human Vitamin D Receptor Element (VDRE) (AID 2282968)
Conditions: HepG2 VDRE cis-reporter transcription, actives raise or lower the signal
Procedure, shortened: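 HepG2 cells transiently transfected with cis-element reporter units, dosed 24 h; reporter mRNA measured by RT-PCR, 6-FAM labeling, HpaI digestion and capillary electrophoresis. Activity fitted bidirectionally against DMSO baseline.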

SMILES	outcome	AC50
O=C1C(Cl)=C(Cl)C(=O)C(Cl)=C1Cl	inactive	–
N#CCCCCC#N	inactive	–
CC1CCC(=O)O1 (stereo not given)	inactive	–
COc1cc(OC)c(OC)cc1C=O	inactive	–
CC(C)c1ccc(O)cc1	inactive	–
CC(C)(c1cc(Cl)c(O)c(Cl)c1)c1cc(Cl)c(O)c(Cl)c1	–	27.2 µM (active)
[N-]=[N+]=CC(=O)OC[C@H](N)C(=O)O	inactive	–
COCC(=O)N(c1c(C)cccc1C)N1CCOC1=O	–	65.9 µM (active)
CC(C)CCCCCCCOP(=O)(Oc1ccccc1)Oc1ccccc1	–	1.66 µM (active)
CCC1CCC(=O)O1 (stereo not given)	inactive	–
C=COCCCl	inactive	–
C=CCN(CC=C)C(=O)C(Cl)Cl	inactive	–
CC[N+](=O)[O-]	inactive	–
[Cl-].[Cl-].[Cl-].[Yb+3]	inactive	–
CCOC(=O)N(C)N=O	inactive	–
O=CNC(N1CCN(C(NC=O)C(Cl)(Cl)Cl)CC1)C(Cl)(Cl)Cl (stereo not given)	–	15.3 µM (active)
CCC[N+](=O)[O-]	inactive	–

SMILES	outcome	AC50
CC(C)(O)C#N	inactive	–
CCCCCc1cc(O)cc(O)c1	–	16 µM (active)
CSc1nc(N=[N+]=[N-])nc(NC(C)C)n1	inactive	–
CC=Cc1ccc2c(c1)OCO2	inactive	–
Cc1ccc(OP(=O)(Oc2ccc(C)cc2)Oc2ccc(C)cc2)cc1 (tested in a mixture with another compound)	–	2.35 µM (active)
ClC1=C(Cl)[C@]2(Cl)[C@@H]3[C@@H](Cl)[C@H](Cl)C[C@@H]3[C@@]1(Cl)C2(Cl)Cl	inactive	–
O=S(=O)(c1ccccc1)c1ccccc1	–	31.4 µM (active)
CCC(C)c1cc(C(C)(C)C)cc(-n2nc3ccccc3n2)c1O (stereo not given)	inactive	–
CC1(C)C(=O)NC(=O)NC1=O	inactive	–
CC(=O)/C=C/c1ccccc1	–	31.6 µM (active)
c1ccc(P(c2ccccc2)c2ccccc2)cc1	inactive	–
CCN(CC)C(=S)S	inactive	–
N#Cc1cccc(C#N)c1	inactive	–
O=C1Nc2ccc(Cl)cc2C(c2ccccc2)=NC1O (stereo not given)	inactive	–
N#CC(c1ccccc1)c1ccccc1	–	30.3 µM (active)
C[N+](C)=CCl	inactive	–

Molecular target: Nuclear receptor subfamily 1 group I member 3 (Homo sapiens) (UniProt Q14994)
Sequence (Q14994 whole entry, looked up): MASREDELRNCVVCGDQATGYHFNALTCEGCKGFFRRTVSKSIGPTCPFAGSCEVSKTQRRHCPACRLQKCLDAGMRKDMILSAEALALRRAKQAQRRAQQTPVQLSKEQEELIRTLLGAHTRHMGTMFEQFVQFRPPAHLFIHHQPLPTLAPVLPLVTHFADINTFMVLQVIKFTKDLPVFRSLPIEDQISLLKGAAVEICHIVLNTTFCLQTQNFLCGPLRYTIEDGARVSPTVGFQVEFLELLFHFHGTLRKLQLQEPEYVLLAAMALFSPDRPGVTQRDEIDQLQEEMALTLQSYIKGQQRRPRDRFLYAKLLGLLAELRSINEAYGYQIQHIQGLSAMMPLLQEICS
Experiment: ATG_CAR_TRANS: Attagene TRANS-FACTORIAL HepG2 Assay for human Constitutive Androstane Receptor (CAR) (AID 2282969; active means hit-call score of the fitted dose curve at least 0.9, where 1 is the maximum;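 further: activators raise reporter mRNA above DMSO so AC50 marks induction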)
Conditions: HepG2 Attagene TRANS-FACTORIAL CAR reporter
Procedure, shortened: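 HepG2 cells transiently transfected with multiplexed GAL4-UAS reporter units expressing chimeric NR-Gal4 proteins; compound exposure 24 h. Reporter mRNA measured by RT-PCR, 6-FAM labelling, HpaI digestion and capillary electrophoresis; gain-of-signal fitted against DMSO baseline.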

SMILES	outcome
O=C1C(Cl)=C(Cl)C(=O)C(Cl)=C1Cl	inactive
CC(C)c1ccc(O)cc1	inactive
COCC(=O)N(c1c(C)cccc1C)N1CCOC1=O	inactive
CC(C)CCCCCCCOP(=O)(Oc1ccccc1)Oc1ccccc1	inactive
C=CCN(CC=C)C(=O)C(Cl)Cl	inactive
CC[N+](=O)[O-]	inactive
CC(Cc1ccc(C(C)(C)C)cc1)CN1C[C@@H](C)O[C@@H](C)C1 (stereo not given in full)	inactive
CC(C)(O)C#N	inactive
S=c1[nH]c2ccccc2[nH]1	inactive
c1ccc(Nc2ccc3ccccc3c2)cc1	inactive
CC=Cc1ccc2c(c1)OCO2	inactive
ClC1=C(Cl)[C@]2(Cl)[C@@H]3[C@@H](Cl)[C@H](Cl)C[C@@H]3[C@@]1(Cl)C2(Cl)Cl	inactive
CC(=O)/C=C/c1ccccc1	inactive
c1ccc(P(c2ccccc2)c2ccccc2)cc1	inactive
CCOC(=O)COc1ccc(Cl)cc1Cl	inactive
N#CC(c1ccccc1)c1ccccc1	inactive

Molecular target: Estrogen receptor (Homo sapiens) (UniProt P03372)
Sequence (P03372 whole entry, looked up): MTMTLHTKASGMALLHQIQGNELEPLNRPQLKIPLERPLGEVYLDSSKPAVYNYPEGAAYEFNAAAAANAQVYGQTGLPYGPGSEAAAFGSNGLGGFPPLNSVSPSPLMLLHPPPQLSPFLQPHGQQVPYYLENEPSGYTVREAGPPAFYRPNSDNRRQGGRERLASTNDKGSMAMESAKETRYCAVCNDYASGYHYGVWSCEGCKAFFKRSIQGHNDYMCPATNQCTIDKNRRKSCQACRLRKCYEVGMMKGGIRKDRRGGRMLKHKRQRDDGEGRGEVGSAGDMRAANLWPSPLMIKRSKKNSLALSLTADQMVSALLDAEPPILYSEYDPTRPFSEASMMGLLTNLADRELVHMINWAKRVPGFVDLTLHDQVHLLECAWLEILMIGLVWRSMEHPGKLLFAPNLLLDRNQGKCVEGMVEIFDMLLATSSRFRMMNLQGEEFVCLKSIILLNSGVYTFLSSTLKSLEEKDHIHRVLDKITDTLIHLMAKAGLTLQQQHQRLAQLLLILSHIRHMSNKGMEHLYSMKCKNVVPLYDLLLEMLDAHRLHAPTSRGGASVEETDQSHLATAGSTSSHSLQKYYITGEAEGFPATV
Experiment: ATG_ERa_TRANS: Attagene TRANS-FACTORIAL HepG2 Assay for human Estrogen Receptor alpha (ERa) (AID 2282970; active means hit-call score of the fitted dose curve at least 0.9, where 1 is the maximum)
Conditions: HepG2 Attagene TRANS ERa GAL4 reporter, mRNA
Procedure, shortened: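 HepG2 cells transiently transfected with multiplexed GAL4-UAS reporter units read out chimeric NR-Gal4 activity. After 24 h compound exposure, reporter mRNA was quantified by RT-PCR, 6-FAM labeling, HpaI digestion and capillary electrophoresis, relative to DMSO.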

SMILES	outcome	AC50
O=C1C(Cl)=C(Cl)C(=O)C(Cl)=C1Cl	inactive	–
COc1cc(OC)c(OC)cc1C=O	inactive	–
CC(C)CCCCCCCOP(=O)(Oc1ccccc1)Oc1ccccc1	–	5.78 µM (active)
O=CNC(N1CCN(C(NC=O)C(Cl)(Cl)Cl)CC1)C(Cl)(Cl)Cl (stereo not given)	inactive	–
c1ccc(Nc2ccc3ccccc3c2)cc1	–	4.65 µM (active)
CSc1nc(N=[N+]=[N-])nc(NC(C)C)n1	inactive	–
c1ccc(P(c2ccccc2)c2ccccc2)cc1	–	15.2 µM (active)
CCN(CC)C(=S)S	inactive	–
C[N+](C)=CCl	inactive	–

Molecular target: Steroid hormone receptor ERR1 (Homo sapiens) (UniProt P11474)
Sequence (P11474 whole entry, looked up): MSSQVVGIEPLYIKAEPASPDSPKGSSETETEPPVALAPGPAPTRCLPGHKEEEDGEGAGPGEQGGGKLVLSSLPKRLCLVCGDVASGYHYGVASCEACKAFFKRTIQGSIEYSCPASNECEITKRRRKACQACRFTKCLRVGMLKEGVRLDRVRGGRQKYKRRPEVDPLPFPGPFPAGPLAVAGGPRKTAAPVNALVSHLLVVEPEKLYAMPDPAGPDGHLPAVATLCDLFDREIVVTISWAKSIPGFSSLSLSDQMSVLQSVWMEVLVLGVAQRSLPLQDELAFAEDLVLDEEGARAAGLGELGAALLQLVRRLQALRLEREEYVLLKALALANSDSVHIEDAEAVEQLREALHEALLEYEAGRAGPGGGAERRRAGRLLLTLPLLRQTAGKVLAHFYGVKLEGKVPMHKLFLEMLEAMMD
Experiment: ATG_ERRa_TRANS: Attagene TRANS-FACTORIAL HepG2 Assay for human Estrogen-Related Receptor alpha (ERRa) (AID 2282971; active means hit-call score of the fitted dose curve at least 0.9, where 1 is the maximum)
Conditions: HepG2 Attagene TRANS reporter, ERRa transactivation
Procedure, shortened: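 HepG2 cells transiently transfected with GAL4-UAS reporter units and chimeric NR-Gal4 constructs; after 24 hour compound incubation, reporter mRNA quantified by RT-PCR, fluorescent labelling and capillary electrophoresis, gain of signal versus DMSO.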

SMILES	outcome
CC1CCC(=O)O1 (stereo not given)	inactive
COc1cc(OC)c(OC)cc1C=O	inactive
COCC(=O)N(c1c(C)cccc1C)N1CCOC1=O	inactive
CC(C)CCCCCCCOP(=O)(Oc1ccccc1)Oc1ccccc1	inactive
C=COCCCl	inactive
CC(Cc1ccc(C(C)(C)C)cc1)CN1C[C@@H](C)O[C@@H](C)C1 (stereo not given in full)	inactive
CCOC(=O)N(C)N=O	inactive
O=CNC(N1CCN(C(NC=O)C(Cl)(Cl)Cl)CC1)C(Cl)(Cl)Cl (stereo not given)	inactive
S=c1[nH]c2ccccc2[nH]1	inactive
c1ccc(Nc2ccc3ccccc3c2)cc1	inactive
ClC1=C(Cl)[C@]2(Cl)[C@@H]3[C@@H](Cl)[C@H](Cl)C[C@@H]3[C@@]1(Cl)C2(Cl)Cl	inactive
O=S(=O)(c1ccccc1)c1ccccc1	inactive
CC1(C)C(=O)NC(=O)NC1=O	inactive
N#CC(c1ccccc1)c1ccccc1	inactive

Molecular target: X-box-binding protein 1 (Homo sapiens) (UniProt P17861)
Sequence (P17861 whole entry, looked up): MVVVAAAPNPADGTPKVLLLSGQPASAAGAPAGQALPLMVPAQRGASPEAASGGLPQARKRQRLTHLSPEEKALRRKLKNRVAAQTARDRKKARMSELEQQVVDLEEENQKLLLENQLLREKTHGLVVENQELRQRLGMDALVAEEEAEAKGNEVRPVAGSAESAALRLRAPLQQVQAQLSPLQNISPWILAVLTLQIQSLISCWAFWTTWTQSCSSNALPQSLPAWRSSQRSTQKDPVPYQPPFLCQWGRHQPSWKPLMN
Experiment: ATG_Xbp1_CIS: Attagene CIS-FACTORIAL HepG2 Assay for human X-box Binding Protein 1 (XBP1) (AID 2282972)
Conditions: HepG2 XBP1 cis-element reporter, Attagene multiplex; actives raise or lower the signal
Procedure, shortened: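 HepG2 cells transiently transfected with multiple cis-element reporter units report endogenous TF activity; 24 h exposure, then reporter mRNA measured by RT-PCR, 6-FAM labelling, HpaI digestion and capillary electrophoresis. Bidirectional fitting versus DMSO.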

SMILES	outcome	AC50
CC1CCC(=O)O1 (stereo not given)	inactive	–
COc1cc(OC)c(OC)cc1C=O	inactive	–
CC(C)c1ccc(O)cc1	inactive	–
C[N+](C)(C)CC(=O)[O-]	inactive	–
CC(C)(c1cc(Cl)c(O)c(Cl)c1)c1cc(Cl)c(O)c(Cl)c1	inactive	–
CC(C)CCCCCCCOP(=O)(Oc1ccccc1)Oc1ccccc1	inactive	–
CCC1CCC(=O)O1 (stereo not given)	inactive	–
C=COCCCl	inactive	–
O=CNC(N1CCN(C(NC=O)C(Cl)(Cl)Cl)CC1)C(Cl)(Cl)Cl (stereo not given)	inactive	–
CCC[N+](=O)[O-]	inactive	–
CC(C)(O)C#N	inactive	–
CC(C)C#N	inactive	–
CCCCCc1cc(O)cc(O)c1	–	51.7 µM (active)
c1ccc(Nc2ccc3ccccc3c2)cc1	inactive	–
CSc1nc(N=[N+]=[N-])nc(NC(C)C)n1	inactive	–
CC=Cc1ccc2c(c1)OCO2	inactive	–
Cc1ccc(OP(=O)(Oc2ccc(C)cc2)Oc2ccc(C)cc2)cc1 (tested in a mixture with another compound)	inactive	–
ClC1=C(Cl)[C@]2(Cl)[C@@H]3[C@@H](Cl)[C@H](Cl)C[C@@H]3[C@@]1(Cl)C2(Cl)Cl	inactive	–
O=S(=O)(c1ccccc1)c1ccccc1	inactive	–
CCC(C)c1cc(C(C)(C)C)cc(-n2nc3ccccc3n2)c1O (stereo not given)	inactive	–
CC(=O)/C=C/c1ccccc1	inactive	–
c1ccc(P(c2ccccc2)c2ccccc2)cc1	inactive	–
CCOC(=O)COc1ccc(Cl)cc1Cl	inactive	–
CCN(CC)C(=S)S	inactive	–
N#Cc1cccc(C#N)c1	inactive	–
O=C1Nc2ccc(Cl)cc2C(c2ccccc2)=NC1O (stereo not given)	inactive	–
N#CC(c1ccccc1)c1ccccc1	inactive	–
C[N+](C)=CCl	inactive	–
